In the supplement of paper PMC13380429:

Test system: Vero E6 infected with SARS-CoV-2
Assay: inhibition of SARS-CoV-2 cytopathic effect; higher = more antiviral protection, active = above 15
Conditions: 48 h

Measured: inhibition of SARS-CoV-2 cytopathic effect

CC(C)C[C@H](NC(=O)CNC(=O)c1cc(Cl)ccc1Cl)B1OC(=O)C(CC(=O)O)(CC(=O)O)O1 [ixazomib-citrate]
active: 100 nM 22.3% | 833.33 nM 29% | 10000 nM 20.8%
inactive: 1 nM 2.06% | 8.33 nM 1.34%

Cc1cccc(-c2[nH]c(C(C)(C)C)nc2-c2ccc3nccnc3c2)n1
inactive: 1 nM 3.48% | 8.33 nM -0.18% | 100 nM 0.8% | 833.33 nM 0.91% | 10000 nM 1.69%

CC(C)N(C[C@H]1O[C@@H](n2cnc3c(N)ncnc32)[C@H](O)[C@@H]1O)[C@H]1C[C@@H](CCc2nc3cc(C(C)(C)C)ccc3[nH]2)C1
inactive: 1 nM 1.37% | 8.33 nM 1.4% | 100 nM 1.55% | 833.33 nM 3.8% | 10000 nM 4.66%

CCOC(=O)OC(C)OC(=O)[C@@H]1N2C(=O)[C@@H](NC(=O)[C@H](N)c3ccccc3)[C@H]2SC1(C)C (stereo not given in full) [bacampicillin]
inactive: 1 nM 8.5% | 8.33 nM 1.16% | 100 nM -0.89% | 833.33 nM -1.91% | 10000 nM -2.49%

CCN1CCN(Cc2ccc(-c3cc4c(N[C@H](C)c5ccccc5)ncnc4[nH]3)cc2)CC1
inactive: 1 nM 1.55% | 8.33 nM 0.57% | 100 nM -1.71% | 833.33 nM -10.4% | 10000 nM -16%

O=P1(NCCCl)OCCCN1CCCl (stereo not given) [ifosfamide]
inactive: 1 nM 0.24% | 8.33 nM -2.31% | 100 nM 0.48% | 833.33 nM 0.22% | 10000 nM -0.05%

C[C@@H]1NC(=O)[C@@H](N)CNC(=O)[C@H](C2CCNC(=N)N2)NC(=O)/C(=C/NC(N)=O)NC(=O)[C@H](CNC(=O)CC(N)CCCN)NC1=O.N=C1NCC[C@H]([C@@H]2NC(=O)/C(=C/NC(N)=O)NC(=O)[C@H](CNC(=O)C[C@@H](N)CCCN)NC(=O)[C@H](CO)NC(=O)[C@@H](N)CNC2=O)N1 [capreomycin]
inactive: 1 nM 0.56% | 8.33 nM -0.28% | 100 nM -1.08% | 833.33 nM 0.24% | 10000 nM 2.53%

Nc1ncnc2c1ncn2[C@@H]1O[C@H](CO)C[C@H]1O [cordycepin]
inactive: 1 nM -1.1% | 8.33 nM 0.92% | 100 nM 1.03% | 833.33 nM -0.81% | 10000 nM -3.28%

O=C(O)[C@@H]1C[C@@H](C2CCCCC2)CN1C(=O)CP(=O)(O)CCCCc1ccccc1 [fosinoprilat]
inactive: 1 nM -0.23% | 8.33 nM -5.78% | 100 nM -5.83% | 833.33 nM 0.83% | 10000 nM 6.8%

CCN(CC)CCNC(=O)c1ccc(N)cc1 [procainamide]
inactive: 1 nM -2.56% | 8.33 nM 0.24% | 100 nM -0.04% | 833.33 nM -1.26% | 10000 nM 0.87%

Cc1cc(C)n(-c2cccc([C@H](CC(=O)O)CN3CC[C@@H](CCc4ccc5c(n4)NCCC5)C3)c2)n1 [integrin-antagonist-1]
inactive: 1 nM 6.72% | 8.33 nM 7.35% | 100 nM 0.83% | 833.33 nM 0.99% | 10000 nM -0.92%

Cc1ccc([N+](=O)[O-])cc1S(=O)(=O)N(C)/N=C/c1cnc2ccc(Br)cn12
inactive: 1 nM 0.29% | 8.33 nM -0.13% | 100 nM -5.92% | 833.33 nM -16.5% | 10000 nM -5.86%

CC(C)[C@@H](CS(=O)(=O)C(C)C)N1C(=O)[C@@](C)(CC(=O)O)C[C@H](c2cccc(Cl)c2)[C@H]1c1ccc(Cl)cc1
inactive: 1 nM 2.3% | 8.33 nM 3.7% | 100 nM 3.54% | 833.33 nM 4.65% | 10000 nM 4.3%

C[N+](C)(C)CCOC(N)=O [carbachol]
inactive: 1 nM 1.16% | 8.33 nM 1.84% | 100 nM -1.48% | 833.33 nM 2.68% | 10000 nM 4.16%

CC(C)(C)c1nc(-c2cccc(NS(=O)(=O)c3c(F)cccc3F)c2F)c(-c2ccnc(N)n2)s1 [dabrafenib]
inactive: 1 nM -0.66% | 8.33 nM -0.54% | 100 nM 0.25% | 833.33 nM -1.77% | 10000 nM 13.1%

C1CCC(C(CC2CCCCN2)C2CCCCC2)CC1 (stereo not given) [perhexiline]
inactive: 1 nM 0.59% | 8.33 nM 4.47% | 100 nM 2.39% | 833.33 nM 0.87%
active: 10000 nM 48.5%

CCCC[C@H](NC(=O)[C@@H]1[C@@H]2[C@H](CN1C(=O)[C@@H](NC(=O)NC1(CS(=O)(=O)C(C)(C)C)CCCCC1)C(C)(C)C)C2(C)C)C(=O)C(=O)NC1CC1 [narlaprevir]
inactive: 1 nM 0.96% | 8.33 nM 1.32% | 100 nM 0.06% | 833.33 nM 3.2% | 10000 nM 0.24%

Oc1ccc(C2(c3ccccc3F)CCC(F)(F)CC2)cc1
inactive: 1 nM 1.54% | 8.33 nM -0.41% | 100 nM -0.21% | 833.33 nM -1.05% | 10000 nM 0%

CCCCOCCOc1nc(-c2ccc(C(=O)O)c(F)c2)sc1C
inactive: 1 nM -0.86% | 8.33 nM -0.63% | 100 nM -1.87% | 833.33 nM -1.76% | 10000 nM 2.1%

CCCCCCCCCCC[C@@H](C[C@@H]1OC(=O)[C@H]1CCCCCC)OC(=O)[C@H](CC(C)C)NC=O [orlistat]
inactive: 1 nM 1.59% | 8.33 nM 3.04% | 100 nM 0.9% | 833.33 nM 2.31% | 10000 nM 1.43%

COc1cc2c(NC3CCN(C(C)C)CC3)nc(C3CCCCC3)nc2cc1OCCCN1CCCC1
active: 10000 nM 59.6%
inactive: 1 nM 0.58% | 8.33 nM -2.43% | 100 nM -1.38% | 833.33 nM -2.98%

CC(=O)CC(=O)O [lithium-acetoacetate]
inactive: 1 nM -0.56% | 8.33 nM -0.05% | 100 nM 1.48% | 833.33 nM 1.82% | 10000 nM 0.27%

CCOC(=O)c1ccccc1OC(=O)CCCCCCCC(=O)Oc1ccccc1C(=O)OCC
inactive: 1 nM 6.82% | 8.33 nM 0.93% | 100 nM -6.73% | 833.33 nM -0.1% | 10000 nM -6.2%

CCCC[C@@H](NC(=O)[C@@H](Cc1cn(C(=O)OC)c2ccccc12)NC(=O)[C@H](CC(C)(C)C)NC(=O)N1[C@H](C)CCC[C@@H]1C)C(=O)O
inactive: 1 nM 1.03% | 8.33 nM 2.89% | 100 nM 1.32% | 833.33 nM -1.6% | 10000 nM 1.29%

Cc1ccc(-c2ccc(F)cc2COc2ccc(CCC(=O)O)cc2)cc1
inactive: 1 nM -2.64% | 8.33 nM 0.79% | 100 nM -1.34% | 833.33 nM 0.38% | 10000 nM -1.53%

Nc1ncnc2c1ncn2[C@@H]1O[C@H](CO)[C@@H](O)[C@H]1O [adenosine]
inactive: 1 nM 2.02% | 8.33 nM 3.5% | 100 nM 0.67% | 833.33 nM -1.84% | 10000 nM 1.06%

O=C(OCC(COC(=O)c1cccnc1)(COC(=O)c1cccnc1)COC(=O)c1cccnc1)c1cccnc1 [niceritrol]
inactive: 1 nM -3.51% | 8.33 nM -0.29% | 100 nM 2.18% | 833.33 nM 0.03% | 10000 nM 6.17%

CC[C@H](CO)Nc1nc(Nc2cccc(-c3ccccn3)c2)c2ncn(C(C)C)c2n1
inactive: 1 nM -2.32% | 8.33 nM 0.36% | 100 nM 0.93% | 833.33 nM 1.09% | 10000 nM -7.74%

COc1cccc2c1C(=O)c1c(O)c3c(c(O)c1C2=O)C[C@@](O)(C(=O)CO)C[C@@H]3O[C@H]1C[C@H](N2CCO[C@H](OC)C2)[C@H](O)[C@H](C)O1 [nemorubicin]
inactive: 1 nM 1.94% | 8.33 nM -5.08% | 100 nM -8.02% | 833.33 nM -7.55% | 10000 nM -7.13%

c1ccc2sc(SN3CCOCC3)nc2c1 [N-oxydiethylenebenzothiazole-2-sulfenamide]
inactive: 1 nM -2.53% | 8.33 nM -1.68% | 100 nM -1.37% | 833.33 nM 0.03% | 10000 nM -1.24%

CNc1ncc2cc(-c3cc(NC(=O)NCCC(C)(C)C)c(F)cc3C)c(C)nc2n1
inactive: 1 nM 0.87% | 8.33 nM 1.85% | 100 nM 5.54% | 833.33 nM -4.43% | 10000 nM -8.15%

CCN(CC)Cc1nccn1-c1ccc([N+](=O)[O-])cc1C(=O)c1ccccc1Cl [nizofenone]
inactive: 1 nM -1.17% | 8.33 nM 0.76% | 100 nM -0.2% | 833.33 nM 0.15% | 10000 nM 1.83%

Cc1cn([C@H]2O[C@@H](CO)[C@H](O)[C@H]2F)c(=O)[nH]c1=O [clevudine]
inactive: 1 nM 3.12% | 8.33 nM -0.16% | 100 nM 1.71% | 833.33 nM 2.27% | 10000 nM 1.38%

O=c1cc(N2CCOCC2)oc2c1ccc1ccccc12
inactive: 1 nM -1.26% | 8.33 nM 2.98% | 100 nM -0.06% | 833.33 nM 0.08% | 10000 nM -1.32%

COCCNC(=O)Cn1cnc([N+](=O)[O-])n1 [sanazole]
inactive: 1 nM -0.19% | 8.33 nM 0.45% | 100 nM -0.68% | 833.33 nM -0.43% | 10000 nM -3%

Nc1ccccc1NC(=O)c1ccc(CNc2nccc(-c3cccnc3)n2)cc1 [mocetinostat]
inactive: 1 nM 0.57% | 8.33 nM -0.45% | 100 nM -0.53% | 833.33 nM 1.7% | 10000 nM -0.45%

CN1CCN(CCCCN2C(=O)CN(/N=C/c3ccc(-c4ccc(Cl)cc4)o3)C2=O)CC1 [azimilide]
inactive: 1 nM 0.53% | 8.33 nM 0.51% | 100 nM 2.48% | 833.33 nM 0.41% | 10000 nM -1.08%
